CYP2C19 act: human CYP2C19 activators, primary screen, biochemical, luminescence; Cytochrome P450 2C19 (Homo sapiens), P33261; recombinant CYP2C19, luciferin-H EGE luminescence; hits give high values; 0 = fully inhibited enzyme, 1 = untreated enzyme; activation factor at 5 µM; 96,000 tested, under 10 active; AID 1025, 2008;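 active means activation factor of at least 2 at 5 µM in the primary screen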;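 further: 0 = wells with 2.5 mM tranylcypromine and 1 = vehicle-only wells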
CYP2C19 inhib: blockers of cytochrome P450 2C19 activity – biochemical, luminescence, ADME assay, primary screen | CYP2C19 Supersomes, luciferin-H EGE luminescence, 30 min | 21% of 96,000 active | P33261 | AID 778, 2007 | inhibition, % at 5 µM;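 active means CYP2C19 inhibition above a set limit at 5 µM in the primary screen, cut at about 50% in these data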;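 further: plate controls were negative control wells for no effect and 2.5 mM tranylcypromine positive control for full effect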
Cav3 T inh: Cav3.2 calcium influx blockers – cell-based, Fluo-4 calcium fluorescence, FDSS, MLSMR library, primary screen. Voltage-dependent T-type calcium channel subunit alpha-1H (Homo sapiens), O95180. Cav3.2-expressing cells; hits give low values. 4% of 100,000 active. AID 449739, 2010. B-score at 10 µM;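 active means single-dose well whose peak fluorescence ratio is a statistical outlier from its plate by either plate-standardised score or position-corrected B-score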
CYP2C9 activ: human CYP2C9 activators, primary screen, biochemical, luminescence | 1.4% of 96,000 active | activation factor at 5 µM | recombinant CYP2C9, luciferin-H conversion; hits give high values; factor 1 = untreated enzyme, 0 = blocked | Cytochrome P450 2C9 (Homo sapiens), P11712 | AID 1024, 2008;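 active means activation factor of 2 or more for CYP2C9 at a 5 µM dose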;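 further: 0 = sulfaphenazole-blocked wells and 1 = vehicle-only wells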
CYP2C9 inhib: blockers of cytochrome P450 2C9 activity – biochemical, luminescence, ADME assay, primary screen; AID 777, 2007; CYP2C9 Supersomes, luciferin-H conversion; P11712; 20% of 96,000 active; inhibition, % at 5 µM;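 active means blocking of liver enzyme CYP2C9 beyond about 50% at 5 µM, limit read from the data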
* = called active by the depositor; / = not tested or not shown. This is a sample that favours compounds with a hit; in the whole collection about 27% have one here.

SMILES | CYP2C19 act | CYP2C19 inhib | Cav3 T inh | CYP2C9 activ | CYP2C9 inhib
CCCNC(=O)COC(=O)c1ccc(Cl)c(S(=O)(=O)N2CCCC2)c1 | 0.6 | 42.6 | 1.11 | 1 | 3.6
CCCC(=O)c1c(NC(C)C)cc(C)oc1=O | 0.9 | 7.9 | -0.31 | 2.2* | -121.5
C=CCOC(=O)N1CCN(c2cccc(C(F)(F)F)c2)CC1 | 0 | 95.9* | -1.53 | 0.2 | 79.5*
CCCCCC/C(=N\NS(C)(=O)=O)c1ccccc1 | 0.8 | 17.0 | -4.88* | 0.7 | 34.8
CCn1c(C(=O)N2CCC(C(=O)N3CCN(c4ccccn4)CC3)CC2)cc2sccc21 | 0.3 | 65.2* | 1.43 | 1.6 | -60.2
COc1ccc(NC(=O)c2cc3nc(-c4ccccc4)cc(-c4ccccc4)n3n2)c(OC)c1 | 0.6 | 36.0 | -2.1 | 0.2 | 76.6*
C=CCN1C(=O)/C(=C2/C(=O)N(CC(=O)O)c3ccccc32)S/C1=N/c1nccs1 | 1.1 | -10.2 | / | 0.9 | 13.0
CCOc1cc(-c2noc(N)c2C#N)cc(OCC)c1OCC | 0.6 | 42.5 | / | 0.5 | 53.0*
O=C(Cc1ccccc1)Nc1nc2ccccc2[nH]1 | 0.6 | 42.1 | 0.138 | 0.7 | 34.5
COc1ccc(OC)c(S(=O)(=O)n2cnc3cc(C)c(C)cc32)c1 | 0 | 97.5* | 0.202 | 0.1 | 86.8*
COc1ccc(-c2nc(C#N)c(N3CCCCCC3)o2)cc1 | 0.9 | 10.3 | -1.37 | 0.5 | 50.2*
OC12CCCCC1C(c1ccc3c(c1)OCO3)N(Cc1cccc(F)c1)CC2 (stereo unspecified) | 0.2 | 78.7* | -2.39 | 0.2 | 79.0*
C=CCn1c(SCC(=O)NCCC2=CCCCC2)nc2ccc(Cl)cc2c1=O | 0.7 | 29.4 | -1.22 | 0.4 | 56.3*
Cc1nc2sc(C(c3cccs3)N3CCN(c4ccccc4)CC3)c(O)n2n1 (stereo unspecified) | 0.9 | 9.3 | -0.857 | 0.9 | 5.3
COc1ccc(N2C(=O)N(Cc3cccc(F)c3)c3ccccc3S2(=O)=O)cc1 | / | / | -3.53 | / | /
COC(=O)Cc1c(C)nc2nc(NCc3cccc([N+](=O)[O-])c3)[nH]n2c1=O | 1 | 4.1 | 1.12 | 0.9 | 7.6
COc1ccccc1NS(=O)(=O)c1ccc(NC(C)=O)cc1 | 0.1 | 93.0* | 0.0494 | 1.7 | -72.6
COc1ccccc1N(CC(=O)Nc1ccccc1C)S(C)(=O)=O | / | / | 1.46 | / | /
COc1ccccc1S(=O)(=O)Cc1ccc(C(=O)N2CCCC2)o1 | 0.9 | 6.4 | 0.266 | 1.2 | -16.3
CC(C)COn1c(=S)[nH]c2ccccc2c1=O | 0.4 | 58.9* | 0.561 | 0.7 | 26.8
CC1=C(C)SC(=C(C#N)c2nnc(N3CCOCC3)n2-c2ccccc2)S1 | 1.2 | -17.1 | 0.95 | 1.2 | -20.3
CC1(C)CC(=O)C2=C(C1)N(C1CCCCC1)C(=O)C2(O)C(F)(F)F (stereo unspecified) | 0.8 | 20.2 | -0.872 | 1 | 0.5
CC1(C)CC(c2csc(N)n2)CCO1 (stereo unspecified) | 1.1 | -8.3 | 0.582 | 0.8 | 16.2
O=C1C(c2ccccc2)SC(=Nc2ccccc2)N1S(=O)(=O)c1ccccc1 (stereo unspecified) | 1 | 4.4 | -0.559 | 1 | -4.9
O=C(NC1CCCC1)C(c1ccc(O)cc1)N(CC1CCCO1)C(=O)C1COc2ccccc2O1 (stereo unspecified) | 0.4 | 55.9* | -2.47 | 0.3 | 69.6*
SMILES | CYP2C19 act | CYP2C19 inhib | Cav3 T inh | CYP2C9 activ | CYP2C9 inhib
CS(=O)(=O)Nc1ccccc1C(=O)N1CCCC1 | 0.9 | 7.1 | 0.467 | 0.9 | 13.5
O=C(NCCC(c1ccccc1)c1ccccc1)c1ccc(Br)o1 | 0.3 | 66.7* | -6.46* | 0.3 | 74.5*
CCN(CC)c1ccc(-c2nn3c(-c4n[nH]c5c4CCC5)nnc3s2)cc1 | 0.9 | 12.3 | -1.26 | 0.8 | 20.6
Cc1ccccc1N1C(=O)N(c2cccc(C(F)(F)F)c2)C2CS(=O)(=O)CC21 (stereo unspecified) | 0.4 | 63.2* | -0.612 | 0.8 | 19.6
O=C(O)c1cc(-c2ccco2)nc2ccccc12 | 0.9 | 6.2 | 2.06 | 0.9 | 8.1
COC(=O)[C@@]1(Cc2ccc(OC)cc2)[C@H]2c3cc(C(=O)N4CCCC4)n(CCc4c[nH]c5ccc(O)cc45)c3C[C@H]2CN1C(=O)c1ccccc1 | / | / | 0.579 | / | /
COc1ccccc1CNC(=O)C1CC(c2c(Cl)cccc2Cl)=NO1 (stereo unspecified) | 0.2 | 83.8* | 0.822 | 2.2* | -115.2
CC1CCCC(C)N1CC(C)(C)NS(=O)(=O)c1ccc(Cl)cc1 (stereo unspecified) | 0.2 | 84.3* | -0.176 | 0.8 | 16.6
O=C(COC(=O)c1ccc2ccccc2n1)Nc1ncc(C(F)(F)F)cc1Cl | 0.4 | 58.3* | -0.14 | 0.5 | 50.7*
Clc1ccccc1OCc1nc(-c2ccc(Br)o2)no1 | 0.1 | 93.8* | -0.873 | 0.4 | 57.8*
CCOc1ccc(-c2csc(N)c2C(=O)OC)cc1 | 0.3 | 65.6* | -1.29 | 0.3 | 70.6*
CCOC(=O)c1ccc(NC(=O)COc2ccc(S(=O)(=O)NC(C)C)cc2)cc1 | 0.8 | 23.8 | 0.842 | 0.9 | 13.4
O=C(NCc1ccc2c(c1)OCO2)C1CCCN(S(=O)(=O)c2cccnc2)C1 (stereo unspecified) | 1 | -1.5 | 1.28 | 0.5 | 49.5
CCOC(=O)c1cnn(-c2cc(Oc3ccccc3)ncn2)c1N | 1.1 | -10.2 | 1.07 | 1 | 0.8
Cc1nc(NC(C)C)c2cnn(CCc3ccccc3)c2n1 | 0.2 | 77.0* | 1.44 | 0.6 | 42.0
CC1CCCCN1CC(=O)Nc1sccc1C#N (stereo unspecified) | 0.6 | 41.0 | -0.00468 | 0.7 | 31.0
Clc1ccc(-c2cc(CSc3ccccc3)on2)cc1 | 0.6 | 36.8 | 0.00163 | 0.8 | 23.0
CC12CC3(C)CC(C)(C1)CC(C(=O)Nc1nn[nH]n1)(C2)C3 | 0.5 | 53.6* | 1.49 | 0.9 | 14.6
Cc1ccc(C2=N/C(=C\N3CCCCC3)C(=O)O2)cc1 | 0.2 | 83.7* | 0.591 | 0.3 | 66.2*
COc1ccc(-n2c(COc3cccc(C)c3)nnc2SCC(=O)NCc2ccco2)cc1 | 0.7 | 27.6 | -3.15 | 0.8 | 20.8
c1ccc(-c2nc3nc4ccccc4nc3n2Cc2ccco2)cc1 | 0.9 | 8.5 | -2.32 | 0.5 | 50.7*
COCCNC(=O)CNS(=O)(=O)c1ccc2nc(C)sc2c1 | 1 | -4.7 | -0.00135 | 1.1 | -5.2
CCN(CC)C(=O)CSc1nc2c(sc(=S)n2Cc2ccco2)c(=O)n1-c1ccccc1 | 0.6 | 35.9 | -2.7 | 0.5 | 52.4*
Cn1c(=O)c2[nH]c(CN(Cc3ccccc3)Cc3ccccc3)nc2n(C)c1=O | 0.9 | 6.2 | / | 0.2 | 81.3*
O=C(Nc1ccc(C(=O)Oc2ccccc2)c(O)c1)c1ccco1 | 0.6 | 41.3 | -0.706 | 0.6 | 42.2
COc1ccc(Cn2cc(F)c(=O)n(CCC(C)C)c2=O)cc1[N+](=O)[O-] | 0.8 | 20.1 | -0.000357 | 0.7 | 34.3
